Data published in PubChem BioAssay (NCI).
Compounds without any hit were thinned out: in the full panel of roughly 83,000, 20% have a hit.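 Values shown are percent growth following 48 h exposure of cells in 96-well plates to a single concentration of compound; below 10 was considered active.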 A number with no mark means an inactive call. Activity calls are given as the source filed them.

These compounds were tested on COLO 205 colon (assay: NCI-60 one-dose screen, 48 h (100 = growth as untreated, 0 = no growth, -100 = all killed)). Conditions: 10 µM unless noted.

| Compound | growth |
| --- | --- |
| CCCCCCCCCCCCCCCCCCOc1ccccc1CC(=O)OCCC[N+](C)(C)C | 16.7% |
| Cn1c(-c2c(N)n(Cc3cccnc3)c3nc(C#N)c(C#N)nc23)nc2ccccc21 | 117% |
| COc1ccc(-c2nc3ccc4[nH]ncc4c3c3c2CCCC3)cc1B(O)O | 45.8% |
| COc1ccc(/C=N/C2=C(C#N)C(c3ccc(OC)cc3)c3ccc4ccccc4c3O2)cc1 (stereo not drawn) | 102% |
| COC1=CC(=O)C[C@@H](C)[C@]12Oc1c(Cl)c(OC)cc(OC)c1C2=O | 106% |
| Cc1ccc(NS(=O)(=O)c2ccc3c(c2)C2OCCC2C(c2ccc(C(=O)C(C)C)cc2)N3)cc1C (stereo not drawn) | 30.8% |
| NC(=O)c1ccc[n+](Cc2ccc(Cl)cc2Cl)c1 | 111% |
| CC(=O)OC1CCC2(C)C(=CC3C4CCC(=O)C4(C)CCC32)C1 (stereo not drawn) | 94% |
| CNC(=O)CCN1CCN(CC/C=C2\c3ccccc3Sc3ccc(Cl)cc32)CC1 | 85.8% |
| Clc1ccc(-c2c3ccc(=[N+]4CCCCC4)cc-3oc3cc(N4CCCCC4)ccc23)cc1 | -71.1% (active) |
| Cc1nc2c(c(N3CCCc4ccccc43)n1)CCC2 | -59.5% (active) |
| N#Cc1c2c(nn(-c3ccccc3)c1=O)C(O)=C([N+](=O)[O-])C(c1ccccc1)C2 (stereo not drawn) | 99.4% |
| c1ccc2c(c1)nc(CN1CCOCC1)n1cc(N3CCCC3)nc21 | 103% |
| N=C1C(c2nc(-c3ccc(Br)cc3)cs2)=C(O)CN1Cc1cccnc1 | 87.5% |
| CC/C=C\C[C@H](O)C/C=C1/C(=O)C=C[C@@H]1C/C=C\CCCCO | -34.3% (active) |
| O=C(CCc1nnc(CN(c2ccccc2)c2ccccc2)o1)c1nc2ccccc2[nH]1 | 102% |
| Cc1ccc(NCCN(C)C)c2c(=O)c3ccccc3sc12 | -53.5% (active) |
| O=C(N/N=C/c1ccncc1)c1ccc(C(F)(F)F)nc1Nc1cccc(C(F)(F)F)c1 | -3.93% (active) |
| CC1(c2ccccc2)NC(=O)N(NC(=O)CSc2nc(-c3cccs3)nc3ccccc23)C1=O (stereo not drawn) | 124% |

| Compound | growth |
| --- | --- |
| NC(=O)c1ccc[n+]([C@@H]2O[C@H](COP(=O)([O-])OP(=O)(O)OC[C@H]3O[C@@H](n4cnc5c(N)ncnc54)[C@H](O)[C@@H]3O)[C@@H](O)[C@H]2O)c1 | 113% |
| COc1cc(C2CC(c3cc(OC)c(OCCCOc4ccc(-n5c(/C=C/c6ccccc6)nc6ccccc6c5=O)cc4)c(OC)c3)=NO2)cc(OC)c1OC (stereo not drawn) | 115% |
| COc1cc(Cn2ncc3ccc(NC(=O)c4cc5ccccc5oc4=N)cc32)cc(OC)c1OC | 55.1% |
| CCOc1c(C#N)nnc2c(C#N)c(NC(=O)c3ccccc3)nn12 | 107% |
| COc1cc2c(cc1-c1c(C)noc1C)ncc1nc(C3CCCCC3)n(C3CCC(OC(F)F)CC3)c12 (stereo not drawn) | 1.16% (active) |
| Cc1cc(=O)[nH]c(N=Nc2c(O)[nH]c3ccccc23)n1 | 89.5% |
| COc1ccc(/C=C/c2c(C(=O)/C=C/c3ccc(F)cc3)c(C)nc3ccccc23)cc1 | 79.8% |
| CCCCN(CCCC)CC(C)(C)C(O)c1ccc(OC)c2ccccc12 (stereo not drawn) | 71% |
| Cc1c(C)c2c(c(C)c1OCC(=O)O)CC[C@@](C)(CCC[C@@H](C)CCC[C@@H](C)CCCC(C)C)O2 | -10.6% [50 µM] (active) |
| Cn1c(I)c(C#C[Si](C)(C)C)c(=O)n(C(=O)c2ccccc2)c1=O | -7.64% (active) |
| O=C(NCCCNc1cc(-c2cn(-c3ccccc3)nc2-c2cccc(O)c2)ccn1)c1ccc(F)cc1 | -59.1% (active) |
| Cc1ccc2c(c1)Sc1c(ccc3ccccc13)N2 | 91.5% |
| O=C(Nc1ccc(-n2cc(-c3ccncc3)c(-c3ccc(Cl)c(O)c3)n2)cc1)N1CCOCC1 | 97.4% |
| Cc1cccc(Cc2cnc(NC(=O)c3ccc4nnsc4c3)s2)c1 | 94.8% |
| CC(=O)c1ccc(NCC(=O)Nc2ccccn2)cc1 | 103% |
| COC(=O)c1ccc(C2Nc3ccc(S(=O)(=O)Nc4ccc(C)c(C)c4)cc3C3OCCC23)cc1 (stereo not drawn) | 94% |
| Cc1ccc(-c2cc(-c3cccnc3)[nH]c(=O)c2C#N)cc1 | 118% |
| Cn1ccc2c(c1=O)C(=O)c1nccc3c1c-2nc1ccccc13 | -75.5% (active) |
| CCc1ccccc1-n1c(N)c(C#N)c(-c2ccc(N(C)C)cc2)c(C#N)c1=O | 114% |
